# Screening data from PubChem.
# TDP1 cell CPT: qHTS for Inhibitors of human tyrosyl-DNA phosphodiesterase 1 (TDP1): qHTS in cells in presence of CPT | chicken DT40 Tdp1-/-;hTDP1 cells + 20 nM CPT, ATP luminescence, 48 h | Potency, µM (titrated, usually from 46.2 µM), inactives show top-dose activity change, negative = growth inhibition, actives largely listed as inhibitors | 420,000 compounds, 12% hits | AID 686979, 2013; further: potency means the concentration at half of the fitted maximal effect; nearly all actives have a fitted effect of over 55% in size
#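 Chicken DT40 Tdp1-/- cells stably complemented with human TDP1 were seeded at 400 cells/well in medium containing 20 nM camptothecin, exposed to pin-transferred compounds, and grown at 37 °C for at least 48 hr. Viability was read as ATP luminescence.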
# HT1080 IDH1KD tx: qHTS for induction of synthetic lethality in tumor cells producing 2HG: qHTS for the HT-1080-IDH1KD cell line. Potency, µM (titrated, usually from 46.1 µM), without a hit: top-dose activity, negative = toxicity, usual class: cytotoxic. 360,000 compounds, 2% hits. HT-1080 IDH1 knockdown viability, ATP luminescence, 48 h;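 further: potency means the concentration at half of the fitted maximal effect; 0% = DMSO wells and -100% = cell-free medium wells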
#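 Using the IDH1-knockdown HT-1080 line run in the same batch and compound series as the NT line, viability after 48 h at 37 °C was determined by CellTiter-Glo luminescence and expressed as % activity.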
# HT1080-NT tox: qHTS for induction of synthetic lethality in tumor cells producing 2HG: qHTS for the HT-1080-NT fibrosarcoma cell line; HT-1080-NT fibrosarcoma viability, CellTiter-Glo ATP luminescence, 48 h; Potency, µM (highest dose often 46.1 µM), inactives show at the top dose activity, negative = less viability, most hits filed as cytotoxic; 360,000 compounds, 1.6% hits; AID 686970, 2013;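 further: NT is the 2HG producing partner of a matched IDH1 knockdown line; potency means the concentration at half of the fitted maximal effect; 0% = DMSO-treated cells and -100% = media-only wells without cells; nearly all actives have a fitted effect of over 55% in size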
#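 Toxicity toward the 2HG-producing NT line was scored as %Activity, normalised to DMSO and no-cell wells, from CellTiter-Glo luminescence after 48 hours' treatment.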
# IL1B secr inh: qHTS for Inhibitors of Inflammasome Signaling: IL-1-beta AlphaLISA Primary Screen; 360,000 compounds, 4.7% hits; activity change, % at 57.5 µM; THP-1 LPS/ATP IL-1B secretion, AlphaLISA, 16 h; active compounds read low; AID 743279, 2014; in the data active means activity change below about -50%; inconclusive means mostly about -30% to -49%
#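 Secreted IL-1B measured by AlphaLISA bead assay after 16 h compound exposure of THP-1 cells; compounds (final up to 57.5 uM) added 1 h before LPS (250 ng/mL) and ATP (1.25 mM) stimulation; lower signal means less secretion.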
# DT40 TDP1 no CPT: qHTS for Inhibitors of human tyrosyl-DNA phosphodiesterase 1 (TDP1): qHTS in cells in absence of CPT | AID 686978, 2013 | DT40 Tdp1-/- hTDP1 cells, no CPT, ATP luminescence, 48 h | 420,000 compounds, 15% hits | Potency, µM (series often up to 46.2 µM), for inactives: at the top dose activity change, negative = growth inhibition, usual class: inhibitors; further: potency means the concentration at half of the fitted maximal effect; nearly all actives have a fitted effect of over 55% in size
#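 Luminescent ATP content (CellTiter-Glo) served as the growth readout. Knockout chicken DT40 cells expressing human TDP1 were exposed to compounds without camptothecin for a minimum 48 hr at 37 °C.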
# * marks the source's active call; other numbers are inactive results; i = inactive; ? = inconclusive; . = no result shown; [ ] = remark or other dose. This is a sample that favours compounds with a hit; in the whole collection about 19% have one here. Unless noted, the call rests on the fitted dose curve; in most records, active means well fitted curve in the direction sought with a large enough effect; inconclusive means small, poorly fitted or top-dose-only effect, or another doubt; inactive means no such curve, though single readings can be large; an effect the other way counts as inactive or inconclusive. Unless noted, on the % scale 0 is the no-effect control and ±100 the full control effect.
SMILES,TDP1 cell CPT,HT1080 IDH1KD tx,HT1080-NT tox,IL1B secr inh,DT40 TDP1 no CPT
Cc1c(/C=N/NC(=O)c2cc(Br)ccc2O)c(=O)n(C)c(=O)n1C,-17%,-2%,0%,-4,-11%
COc1ccc(-n2nc(C(=O)NCC(=O)NCCC3=CCCCC3)c3ccccc3c2=O)cc1OC,-22%,-5%,-16%,-19,18µM*
CC(C)(C)c1ccc(C(=O)NCC(=O)NNC(=O)c2ccccc2O)cc1,?,-12%,-7%,16,?
CCOC(=O)CN(Cc1ccccc1)C(C(=O)NC1CCCCC1)c1ccccc1 (stereo unspecified),21µM*,.,.,.,15µM*
COc1ccc(C(CC(=O)N2CCCCC2)c2c(OC)cc(OC)c3ccc(=O)oc23)cc1 (stereo unspecified),21µM*,7%,-1%,-18,?
Cc1ccc(N=Nc2ccc(C)cc2NC(=O)Nc2ccccc2F)cc1,?,5%,-1%,7,21µM*
COc1ccccc1CCNC(=O)c1cc(C2CC2)nc2c1cnn2C(C)C,?,1%,4%,-11,23µM*
COc1cc(SC)ccc1C(=O)N1CCN(c2ccccc2)CC1,-9%,-7%,1%,-80*,?
COc1ccc(C2C(C(N)=O)=C(C)Nc3nc(SCc4ccccc4Cl)nn32)cc1OC (stereo unspecified),-5%,.,.,.,-14%
CC(CN1CCC(n2nccc2NC(=O)c2ccccc2Cl)CC1)c1ccccc1 (stereo unspecified),?,-2%,-10%,i,-27%
O=S1(=O)C[C@H](N2CCC(Cc3ccccc3)CC2)[C@@H](COCc2ccccc2)N1,?,-6%,-3%,32,?
CC(=O)c1ccc(N2CCN(CN3C(=O)CC4(CCCC4)C3=O)CC2)c(F)c1,-6%,8%,1%,-18,-4%
CCC1CC2(C)NC(=O)c3c(sc4c3CC(C)(C)OC4)N2C1=O (stereo unspecified),?,0%,-5%,-6,21µM*
O=C1NCCN1CCN1C(=O)c2ccccc2NC1c1ccccc1 (stereo unspecified),2%,6%,17%,3,12%
CC1(C)C2CCC1(CS(=O)(=O)NCc1ccc(C(F)(F)F)cc1)C(=O)C2 (stereo unspecified),?,-19%,-18%,-23,12µM*
COc1cccc(CN(C)C(=O)c2ccc(S(=O)(=O)N3CCCC3)cc2)c1OC,?,-6%,6%,-1,?
O=C(NCC1CCCO1)c1ccccc1OCc1ccc(Cl)cc1 (stereo unspecified),?,3%,9%,4,?
CCOC(=O)c1cc(-c2ccccc2)n(CC(=O)Nc2ccc(CC)cc2)c1C,8.2µM*,.,.,.,16µM*
Nc1nc(N)c2c(Oc3ccc(F)cc3)cccc2n1,13µM*,.,.,.,1.8µM*
Nc1c(S(=O)(=O)c2cccs2)c2nc3ccccc3nc2n1/N=C/c1cccc(O)c1,13µM*,21µM*,?,-80*,?
C/C(=C\C(=O)c1ccccc1)Nc1ccc(O)cc1,-26%,?,-3%,-12,?
CCOc1cc2c(cc1OCC)C(c1ccc(OC)c(OC)c1)N(c1ccc(C(=O)O)cc1)C(=O)C2 (stereo unspecified),27%,-1%,0%,-1,-12%
Cc1ccc(S(=O)(=O)N(C)c2ccc(C(=O)NCCc3ccccc3)cc2)cc1,?,-10%,-5%,-1,?
COc1ccc2c(c1)C1OCCC1C(c1ccco1)N2 (stereo unspecified),23µM*,?,?,?,?
COc1ccc(CC(=O)NCC2CCCN(Cc3ccc(OC(F)(F)F)cc3)C2)cc1 (stereo unspecified),0%,-5%,?,-22,18µM*
CC(C)NC(=O)N(C)C[C@H]1Oc2c(NC(=O)C3CC3)cccc2C(=O)N([C@H](C)CO)C[C@@H]1C,-3%,1%,-7%,16,0%
